Shown are actives, neighbours in structure and some others; about 10% of the full set was active somewhere.
HP1b binding inh – inhibitors of HP1-beta chromodomain binding to methylated histone tails. AlphaScreen HP1-beta / biotin-H3K9me3 peptide binding. actives 0.56% (n = 390,000). Potency, µM (highest dose often 114 µM), for inactives: at the top dose activity change, negative = inhibition, usual class: inhibitors; note: nearly all actives have a fitted effect of over 70% in size
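Compound inhibition of the preformed complex between 50 nM HP1-beta and 50 nM biotinylated H3K9me3 peptide was read by AlphaScreen. Buffer was PBS pH 7.4 with 0.01% Tween-20. Incubations ran 30 min at room temperature, with 10 ug/mL donor/acceptor beads.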
G9a block – blocks human histone lysine methyltransferase G9a. Q96KQ7. G9a H3K9 monomethylation, AlphaScreen, 2 h. Potency, µM (doses to about 102 µM), inactives show top-dose activity, negative = inhibition, hits mostly inhibitors. actives 8.8% (n = 350,000); note: % is set by controls: 0 for no effect and ±100 for the full control effect; nearly all actives have a fitted effect of over 75% in size
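Quantitative HTS format: methyltransferase activity on a biotin-tagged H3K9 peptide is measured by AlphaScreen, using a rabbit anti-monomethyl-H3K9 antibody with streptavidin donor and anti-IgG acceptor beads. Final levels are 20 nM enzyme, 500 nM peptide, 20 uM SAM; 2 h RT.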
BAZ2B inh – blocks human BAZ2B. Q9UIF8. actives 4.4% (n = 360,000). Potency, µM (titrated, usually from 114 µM), inactives show at the highest dose activity change, negative = inhibition, usual class: inhibitors. AlphaScreen BAZ2B-H3K14Ac peptide displacement; note: % is set by controls: 0 for no effect and ±100 for the full control effect; nearly all actives have a fitted effect of over 60% in size
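AlphaScreen displacement: compounds (up to 110uM) incubated 30 min at room temperature with a preformed 50 nM BAZ2B/50 nM biotinylated H3K14Ac peptide complex in PBS pH 7.4 with Tween-20. Donor and acceptor beads at 10 ug/mL final added, 20 min light-protected before reading.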
JMJD2A Tudor inh – blocks the human JMJD2A Tudor domain; O75164; AlphaScreen JMJD2A-Tudor / H3K4me3 peptide binding; Potency, µM (doses to about 114 µM), for the others: at the highest dose activity change, negative = inhibition, actives largely listed as inhibitors; actives 4.4% (n = 390,000); note: % is set by controls: 0 for no effect and ±100 for the full control effect; nearly all actives have a fitted effect of over 50% in size
GLS inh – glutaminase GLS (human) inhibition; O94925; GLS enzymatic activity, qHTS titration; Potency, µM (doses to about 45.5 µM), inactives show at the top dose activity change, negative = inhibition, hits mostly inhibitors; actives 0.21% (n = 410,000); AID 624170; note: % is set by controls: 0 for no effect and ±100 for the full control effect
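Compounds were pin-transferred onto hKGA, after which L-glutamine (1 mM solution) and a detection mix of glutamate oxidase, HRP and Amplex Red were added. Initial and 30 min RT fluorescence reads were collected.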
* hit, by the source's call; ? = inconclusive; nt = not tested or not shown; [ ] = dose if it differs, or a comment. Calls come from the whole dose curve; as a rule, active = well fitted curve in the direction sought with a large enough effect; inconclusive = small, poorly fitted or top-dose-only effect, or another doubt; inactive = no such curve, though single readings can be large; an effect the other way counts as inactive or inconclusive. Potency is the fitted concentration of half-maximal effect.

SMILES	HP1b binding inh	G9a block	BAZ2B inh	JMJD2A Tudor inh	GLS inh
CCN(CC)C(=O)c1sc2nc(-c3ccccn3)[nH]c(=O)c2c1C	24.9%	nt	nt	28.2µM*	0.0%
O=c1oc2ccc(Br)cc2cc1-c1nc2c(s1)CCc1ccccc1-2	29.2%[57 µM]	nt	nt	18.5%[57.1 µM]	nt
c1c2c(cc3sc(N4CCOCC4)nc13)OCO2	?	-49.6%[2.33 µM]	-9.0%	?	15.4%
O=C(NC1(C(F)(F)F)C(=O)Nc2c1c(=O)[nH]c(=O)n2Cc1ccccc1)c1ccc(Cl)cc1 (centres undefined)	27.3%	?	-0.3%	-11.1%	15.2%
c1ccc(SCc2cn(C[C@H]3CC[C@@H]([C@@H]4CC[C@H](Cn5cc(CSc6ccccc6)nn5)O4)O3)nn2)cc1	31.0%	?	-27.6%	-23.6%	-5.5%
COc1ccc2ccc3ccc(OC)c(OC(C)=O)c3c2c1	78.8%	nt	nt	29.9%	9.2%
O=C(NNc1ccc(C2CCCCC2)cc1)C(O)(c1ccccc1)c1cccs1 (centres undefined)	14.3%	0.9%[0.501 µM]	50.1µM*	-30.1%	18.8%
Cc1ccc(NC(=O)CN2C(=O)S/C(=C\c3ccc(-c4cccc(C(=O)O)c4C)o3)C2=O)cc1	nt	11.2µM*	25.1µM*	nt	nt
CCN(CC)Cc1ccccn1	14.7%	nt	19.3%	-20.5%	23.3%
Cc1ccc(Cn2c(C)c3cnn(CC(=O)N4CCN(c5ccc(F)cc5)CC4)c(=O)c3c2C)cc1	11.4%	?	?	?	-0.3%
COc1ccc(C2=Nc3ccccc3NC(=O)C2N(CCc2ccccc2)C(=O)c2cccs2)cc1 (centres undefined)	nt	nt	nt	nt	4.2%
CN(C)c1cccc2c(S(=O)(=O)NC(=O)[C@H]3O[C@@H](n4cnc5c(N)ncnc54)[C@H](O)[C@@H]3O)cccc12	nt	nt	nt	nt	56.9%
COCc1cc(C)nc(SCC(=O)c2ccc(O)c(O)c2)c1C#N	0.7%	10µM*	-38.1%	22.4µM*	?
COc1cc(C(CCN2CCN(c3ccccc3)CC2)c2c(OC)cc(OC)c3c(C)cc(=O)oc23)cc(OC)c1OC (centres undefined)	-29.2%	-118.8%[59 µM]	?	?	11.6%
CN(Cc1nccn1C)C(=O)CC1C(=O)NCCN1Cc1ccccc1C(F)(F)F (centres undefined)	18.3%	50.1µM*	-16.8%	-15.8%	-0.8%
CCNc1ncc2nc(-c3cc(F)cc(F)c3)c(=O)n(CCOC)c2n1	nt	2.3%[0.501 µM]	nt	nt	nt
CC(=O)Nc1ccc(NC(=O)CCc2nc3sc4c(c3c(=O)[nH]2)CCCC4)cc1	22.2%	15.7%[0.501 µM]	-5.5%	-31.5%	-4.9%
CC(=NNC(=S)N1CCN(c2ccccn2)CC1)c1nccs1	?	nt	nt	12.6µM*	16.7%
Cc1cc(=O)[nH]c2c1c(C)nn2-c1ccccc1	10.2%	-10.9%[59 µM]	-0.4%	-9.5%	1.3%
O=C(NCCCN1CCOCC1)c1sc2cc(Cl)ccc2c1Cl	11.9%	-6.2%	-10.5%	-9.0%	-12.2%
CCN1/C(=C/c2ccc3cc(C)ccc3[n+]2CC)Sc2ccccc21	?	7.94µM*	44.7µM*	-43.2%	-5.2%
NC(=O)c1cc(N=Nc2c(N)[nH]n(-c3c(Cl)cc(Cl)cc3Cl)c2=O)ccc1Cl	-8.3%	?	?	-9.8%[11.4 µM]	0.0%
COc1ccc(OC)c(NC(=O)Nc2nnc([C@@H]3O[C@H](CO)[C@@H](O)[C@H]3O)s2)c1	nt	nt	nt	nt	-11.2%
CN1CCN(c2ccc(S(=O)(=O)N3CCCCC3)cc2NC(=O)/C=C/c2ccc(Cl)c([N+](=O)[O-])c2)CC1	?	35.5µM*	?	44.7µM*	9.7%
O=c1c(Br)c(N2CCCCC2)cnn1-c1ccccc1	5.0%	-24.9%	-9.3%	-26.0%	-5.3%
SMILES	HP1b binding inh	G9a block	BAZ2B inh	JMJD2A Tudor inh	GLS inh
CC(C)(C)C(=O)NC(CC(=O)O)c1ccccc1 (centres undefined)	46.6%	50.1µM*	-10.6%	-6.2%	1.9%
Cc1cc(=O)[nH]c(SCC(=O)c2ccc(O)c(O)c2)n1	6.9%	7.94µM*	56.2µM*	-8.2%	10.2%
COC(=O)C1=C(C)N(Cc2ccco2)C(=O)/C1=C\c1ccc([N+](=O)[O-])cc1	-8.8%	17.8µM*	?	?	-2.8%
Cc1ccc(Cc2c(-c3cccc(Cl)c3)nc3c4ccccc4ccn23)cc1	nt	nt	nt	nt	0.4%
OC[C@@H](O)[C@H](O)C(/C=N/Nc1ccccc1)=N\Nc1ccccc1	?	?	?	79.4µM*	?
Cn1c(N)c(C#N)c2c(c1=S)COC(C)(C)C2	12.1%	-16.0%	1.6%	-10.9%	9.3%
O=C(O)CN1C(=O)/C(=C\c2cc(Br)ccc2OCc2ccc(F)cc2)SC1=S	?	44.7µM*	56.2µM*	?	9.6%
Cc1ccc(C)c2[nH]c(=O)c(CN(CC3CCCO3)C(=S)NCc3ccco3)cc12 (centres undefined)	19.2%	44.7µM*	-31.1%	-17.6%	9.7%
Oc1ccc(/C=N/NC(=S)N2CCOCC2)cc1	-3.0%	50.1µM*	-3.0%	-34.7%	1.0%
Cc1ccc(-n2nc(C)c3c2NC2=C(C(=O)CC(C)(C)C2)C3c2ccccc2OCC(=O)O)cc1 (centres undefined)	-6.3%	?	nt	56.2µM*	?
Cc1cc(OCC(=O)Nc2cc(-c3nc4ncccc4o3)ccc2C)ccc1Cl	-5.2%	-9.5%[59 µM]	-14.4%	-30.1%	-7.9%
O=C(CN1CCCc2ccccc21)N/N=C/c1ccc(O)cc1O	-10.6%	79.4µM*	-27.4%	?	30.8%
Cc1c(C(=O)OCc2ccccc2)[nH]c2c1C(=O)CC(c1ccc(Cl)cc1)C2 (centres undefined)	40.1%	-0.7%[59 µM]	0.5%	-1.7%	2.4%
CCOC(=O)c1ccc2c(c1)N(Cc1ccc(F)cc1Cl)C(=O)c1ccccc1S2	42.2%	8.1%[59 µM]	5.7%	1.8%	8.4%
Cc1ccccc1NC(=O)CSc1nc(-c2ccccc2)cn1-c1ccccc1F	-16.8%	11.2µM*	?	?	1.3%
CCS(=O)(=O)C1=NN2C(=N)/C(=C\c3ccc(SCc4ccco4)o3)C(=O)N=C2S1	?	12.6µM*	50.1µM*	31.6µM*	?
CC1(C)C2CCC(C2)C1(C)NC(=O)CNCC1CCCCC1 (centres undefined)	?	5.62µM*	nt	?	-2.2%
Cc1cccc(-n2nc3c(c2NC(=O)c2ccc(Br)o2)CSC3)c1	31.8%	39.8µM*	-35.0%	-12.6%	24.1%
CC(C)Sc1nnc(NC(=O)c2ccco2)s1	52.4%	25.1µM*	-24.4%	-6.8%	0.7%
COc1cc(C(=O)N/N=C/c2ccc3c(c2)c2ccccc2n3C)ccc1O	10.0%	21.9%	-22.8%	-13.9%	-8.6%
CCNC(=O)C1(C)CCCN(C(=O)c2ccc3c(c2)C(C)(C)CCC3(C)C)C1 (centres undefined)	nt	nt	nt	nt	-3.3%
CCOC(=O)c1c(C)oc2c1cc(NS(=O)(=O)c1ccc(C(=O)O)cc1)c1ccccc12	-22.2%	35.5µM*	-29.0%	-21.2%	-12.9%
Cc1ccc(NC(=O)C(C)n2nnc3sc4c(c3c2=O)CCCC4)cc1Cl (centres undefined)	41.5%	?	-15.5%	-29.2%	-4.5%
Cc1cc(=O)oc2c(C(=O)/C=C\c3cccs3)c(O)ccc12	-23.8%	44.7µM*	?	?	16.4%
